Laboratory results published in ChEMBL document CHEMBL4513216, “Probing the Open Global Health Chemical Diversity Library for Multistage-Active Starting Points for Next-Generation Antimalarials” (ACS Infect Dis, 2020).
About 2,700 (4%) of roughly 68,000 compounds showed an effect of 50% or more. The list comes from a sample in which strong results are over-represented; it also holds similar structures and randomly drawn compounds.

These compounds were tested on Plasmodium berghei (assay: Screen against P. berghei liver stage (PbLuc), transformed with Luciferase, at 2uM). Settings: tested at 2 uM.
Format: functional, HepG2

SMILES	INHIBITION
O=C1CC(NCc2ccncc2)CN1Cc1cccc(F)c1 (stereo unspecified)	-12.82%
O=C(NCc1nnc2n1CCCC2)N1CCc2sccc2C1	53.11%
CN(C(=O)Cc1ccc(NC(=O)NC2CCC2)cc1)c1ccccc1	43.21%
CCN1C[C@@H]2C[C@H](C(=O)Nc3ccccc3)[C@H](C1)O2	37.65%
O=C1CCc2cc(NC(=O)C3CCCN3c3nccs3)ccc2N1 (stereo unspecified)	-73.41%
COC(=O)c1sc2cccc(F)c2c1CNC(=O)C1CC1	15.28%
CN(C)C1(CNc2nccc(C3CCCC3)n2)CCOCC1	1.1%
CN(Cc1cc2n(n1)CCN(C(=O)[C@H]1CCCO1)C2)Cc1nccs1	24.08%
Cc1nc(-c2cc(F)c3c(c2)CC(CN)O3)c[nH]1 (stereo unspecified)	33.9%
CC(C)NC(=O)Cn1cc(OCc2ccc(F)cc2)c(=O)cc1CO	14.65%
CCN(CCOC)C(=O)c1cc(COc2ccc3c(c2)CCCC3)on1	29.89%
O=C(NCc1ccccn1)[C@@H]1CCO[C@@H]2CCN(Cc3ccoc3)C[C@H]21	11.08%
COCCN(Cc1cnn(C)c1)Cc1ccc(C)o1	12.58%
CC(C)N1CCO[C@H]2CN(C(=O)Cc3cccs3)C[C@H]21	9.87%
O=C1CCCN1Cc1nnc2n1CCN(Cc1ccccn1)CC2	51.26%
Cc1ccc(C(=O)N2CCC(Oc3cccc(C)c3C)CC2)c(=O)[nH]1	7.64%
CCn1cc(CN2CCC(O)(Cn3ccc4ncccc43)CC2)cn1	22.39%
O=C(NCc1ccco1)[C@H]1C[C@H]2OCC[C@H]2N(C(=O)c2ccnnc2)C1	-14.65%
O=C(N[C@@H]1CCN(Cc2cc3ccccc3s2)C[C@H]1O)c1cccnc1	60.35%
CCOCC(=O)N1C[C@H]2CC[C@@H](C1)N(Cc1ccccn1)C2=O	37.77%
Cn1ccnc1SCC(=O)NCCC1CCCO1 (stereo unspecified)	-38.4%
CN1CCN(C[C@H]2CC[C@@H](Cc3ccc4c(c3)OCO4)O2)CC1	25.69%

SMILES	INHIBITION
CC(C)CCN1C[C@@H]2OCCN(c3ncc(F)cn3)[C@@H]2C1	29.74%
CC(C)N(Cc1ccccn1)C(=O)CCOc1cccc(F)c1	5.43%
c1csc(CN2CCOCC3(CCN(C4CCOCC4)C3)C2)n1 (stereo unspecified)	2.71%
Cc1csc(C2CCCN(C(=O)Cn3ccccc3=O)C2)n1 (stereo unspecified)	42.29%
Cc1nnc(N2CCOC(Cn3cccn3)C2)c(C#N)c1C (stereo unspecified)	8.7%
O=C(NC1CCS(=O)(=O)c2ccccc21)c1cccs1 (stereo unspecified)	79.83%
CC(C)n1ccnc1CN1CCCN(C(=O)CC2CCCO2)CC1 (stereo unspecified)	33.82%
O=C(NCCc1cc(N2CCOCC2)nc(NC2CC2)n1)C1CC1	38.45%
Cc1nn(C)c(C)c1NC(=O)CN1CCc2c(nc(C(C)C)n2C)C1	-31.89%
c1ccc(CN2CCc3nnc(CN4CCCCC4)n3CC2)nc1	2.71%
Cc1cc(C[C@@H]2COC[C@H]2NCc2ccc(C)c(C)c2)on1	53.24%
O=C(NCCCN1CCOCC1)c1cc(-c2ccccc2)[nH]n1	-55.91%
CCN(CC1CCOC1)C(=O)c1ccccc1N1CCOCC1 (stereo unspecified)	-45.72%
Cn1c(CC2CCS(=O)(=O)C2)nnc1SCCOc1ccccc1F (stereo unspecified)	7.08%
Cc1ccc2nc(C(=O)N3C[C@@H](C(=O)O)[C@H](c4cccnc4)C3)cn2c1	1.52%
CCN(CC)CC1CCN(C(=O)CCn2cccn2)CC1	-13.06%
Cc1ccc(CN2CC[C@@H](O)[C@@H]2Cc2ccccc2)o1	14.65%
O=C(Cc1ccccn1)N1CCc2c(O)nc(-c3cnccn3)nc2C1	56.57%
O=C(N1CCCC(n2cncn2)C1)C1(c2ccc(Cl)cc2)CCC1 (stereo unspecified)	45.83%
CC1c2ncc(Cn3cncn3)n2CCN1C(=O)c1ccccn1 (stereo unspecified)	23.97%
N#Cc1cccc(CNC(=O)NC2CCN(CC(F)F)CC2)c1	67.51%
COCCN1C(=O)[C@]2(CC[C@@H]3CN(C(=O)NC(C)C)C[C@@H]32)N=C1C	16.91%

SMILES	INHIBITION
CN(C)C(=O)N1CCO[C@@H]2CC(COCc3cccnc3)C[C@H]21 (stereo partly specified)	20.01%
O=C(Cn1cc(-c2ccccc2)ncc1=O)Nc1ncc[nH]1	-80.35%
CC(C)=CCN1C[C@@H]2CC[C@H]1CN(S(=O)(=O)c1cccnc1)C2	54.75%
COc1ccc(F)cc1C(=O)N1CCCC(CNS(C)(=O)=O)C1 (stereo unspecified)	-42.84%
O=C(O)c1nnn(-c2ccc(C(F)(F)F)cc2)c1-c1ccncc1	-40.92%
Oc1cc(CNCCN2CCCCC2)nc2c(F)cccc12	-6.77%
Cn1cc(N2CCC(NC(=O)c3c(F)cccc3Cl)C2=O)cn1 (stereo unspecified)	50.98%
CN(Cc1ccccn1)C1CC2(CCN(Cc3ccccn3)CC2)C1	34.48%
CC(C)=CCN1CCN(C(=O)c2snnc2C)[C@H]2CS(=O)(=O)C[C@H]21	51.38%
Cc1noc(C)c1CN1C[C@@H]2COC[C@H](C(=O)N3CCCCO3)[C@@H]2C1	-60.98%
Cc1ccc(-c2noc(CN3CCCC(Cn4cncn4)C3)n2)cc1 (stereo unspecified)	-35.33%
CN(CCCc1ccc(C(F)(F)F)cc1)Cc1nccn1C	59.08%
O=C(NCc1nnc2n1CCC2)c1cn(-c2ccccc2Br)nn1	-17.44%
CNc1ncc(CN2CCC(CCc3ccccc3)CC2)cn1	49.87%
c1ccc2oc(N3CCn4c(nnc4C4CC4)C3)nc2c1	-45.42%
CN(CCCNc1cc(N2CCCC2CO)ncn1)S(C)(=O)=O (stereo unspecified)	22.75%
Cc1occc1C(=O)N1CCc2c(CNS(C)(=O)=O)cncc2C1	-15.09%
COCCN1CC[C@@H]2O[C@@H](COCC(=O)N3CCCC3)CC[C@@H]21	-14.49%
CCS(=O)(=O)N(C)C1CCN(C(=O)c2cccc(Cl)c2)CC1	-41.98%
CC(NC(=O)c1ccsc1)c1ccc2c(c1)NC(=O)CO2 (stereo unspecified)	-34.61%
Cc1nc(N2C[C@H]3CC[C@@H](C2)N3)nc2cc(S(C)(=O)=O)ccc12	77.42%
Cn1ccnc1CN1CCN(CC(=O)NCC(F)(F)F)CC1	62.13%
